The supplement of paper PMC12819154, “High-throughput peptide-centric local stability assay extends protein–ligand identification to membrane proteins, tissues and bacteria” (Nature Structural & Molecular Biology, 2025)
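Also: lysate desalted by size exclusion to strip endogenous ATP, peptide intensities built from DIA-NN precursor signals, and peptides missing any value discarded before comparison.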

Sequence of UniProt P30176 (P30176 whole entry): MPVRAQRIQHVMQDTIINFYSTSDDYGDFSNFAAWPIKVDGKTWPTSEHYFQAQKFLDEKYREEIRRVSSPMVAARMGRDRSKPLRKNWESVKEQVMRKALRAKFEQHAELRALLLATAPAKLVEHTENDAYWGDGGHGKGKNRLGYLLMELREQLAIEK
Sequence of UniProt P42603 (P42603 whole entry): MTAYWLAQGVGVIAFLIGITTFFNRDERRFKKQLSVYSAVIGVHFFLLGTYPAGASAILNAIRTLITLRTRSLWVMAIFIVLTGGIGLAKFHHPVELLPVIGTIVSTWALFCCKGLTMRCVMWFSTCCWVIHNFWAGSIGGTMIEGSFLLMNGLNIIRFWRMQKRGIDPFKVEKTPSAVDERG
Sequence of UniProt P37342 (P37342 whole entry): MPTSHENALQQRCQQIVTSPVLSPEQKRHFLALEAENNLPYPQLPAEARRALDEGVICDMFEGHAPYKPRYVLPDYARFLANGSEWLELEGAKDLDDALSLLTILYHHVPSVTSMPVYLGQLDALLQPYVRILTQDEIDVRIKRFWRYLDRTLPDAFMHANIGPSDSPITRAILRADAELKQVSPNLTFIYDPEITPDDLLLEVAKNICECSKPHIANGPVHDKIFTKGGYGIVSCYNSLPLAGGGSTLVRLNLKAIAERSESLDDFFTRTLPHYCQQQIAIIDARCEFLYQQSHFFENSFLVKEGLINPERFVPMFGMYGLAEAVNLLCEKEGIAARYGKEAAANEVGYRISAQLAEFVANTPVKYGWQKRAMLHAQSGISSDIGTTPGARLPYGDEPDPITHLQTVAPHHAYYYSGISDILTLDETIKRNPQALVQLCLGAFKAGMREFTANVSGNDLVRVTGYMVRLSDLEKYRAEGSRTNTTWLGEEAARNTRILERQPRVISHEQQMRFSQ
Sequence of UniProt P11446 (P11446 whole entry): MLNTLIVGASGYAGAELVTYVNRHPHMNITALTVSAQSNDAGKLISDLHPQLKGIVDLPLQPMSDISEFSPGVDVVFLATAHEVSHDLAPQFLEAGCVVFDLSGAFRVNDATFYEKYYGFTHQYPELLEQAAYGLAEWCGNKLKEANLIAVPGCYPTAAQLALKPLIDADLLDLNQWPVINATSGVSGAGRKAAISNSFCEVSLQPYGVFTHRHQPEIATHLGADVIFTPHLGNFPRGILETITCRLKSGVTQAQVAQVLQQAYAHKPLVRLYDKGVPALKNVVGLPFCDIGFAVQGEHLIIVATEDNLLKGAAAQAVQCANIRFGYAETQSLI
Sequence of UniProt P07118 (P07118 whole entry): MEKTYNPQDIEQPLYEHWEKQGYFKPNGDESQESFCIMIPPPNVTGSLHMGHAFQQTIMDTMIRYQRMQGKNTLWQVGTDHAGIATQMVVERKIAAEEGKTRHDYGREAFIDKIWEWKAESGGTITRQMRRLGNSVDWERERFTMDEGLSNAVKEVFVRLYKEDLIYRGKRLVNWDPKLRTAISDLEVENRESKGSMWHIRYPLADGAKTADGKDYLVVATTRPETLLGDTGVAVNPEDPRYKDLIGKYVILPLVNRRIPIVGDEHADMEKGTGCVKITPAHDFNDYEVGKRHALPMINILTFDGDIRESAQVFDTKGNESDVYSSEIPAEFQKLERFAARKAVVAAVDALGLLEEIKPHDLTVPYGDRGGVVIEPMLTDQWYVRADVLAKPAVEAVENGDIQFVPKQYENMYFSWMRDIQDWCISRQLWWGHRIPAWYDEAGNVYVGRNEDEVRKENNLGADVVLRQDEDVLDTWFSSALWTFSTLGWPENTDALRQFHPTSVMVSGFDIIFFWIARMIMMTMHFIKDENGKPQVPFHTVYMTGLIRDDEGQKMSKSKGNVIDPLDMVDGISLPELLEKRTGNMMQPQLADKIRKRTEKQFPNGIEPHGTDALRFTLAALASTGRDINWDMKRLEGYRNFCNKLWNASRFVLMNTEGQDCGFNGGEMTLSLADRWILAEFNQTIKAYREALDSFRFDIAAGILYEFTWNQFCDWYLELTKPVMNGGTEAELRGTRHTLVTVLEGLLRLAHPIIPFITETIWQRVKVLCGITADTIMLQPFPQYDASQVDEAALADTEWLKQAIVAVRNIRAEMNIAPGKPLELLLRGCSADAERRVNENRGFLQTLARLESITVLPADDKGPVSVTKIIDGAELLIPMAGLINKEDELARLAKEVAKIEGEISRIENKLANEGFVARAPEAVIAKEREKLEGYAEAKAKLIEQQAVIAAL
Sequence of UniProt P24240 (P24240 whole entry): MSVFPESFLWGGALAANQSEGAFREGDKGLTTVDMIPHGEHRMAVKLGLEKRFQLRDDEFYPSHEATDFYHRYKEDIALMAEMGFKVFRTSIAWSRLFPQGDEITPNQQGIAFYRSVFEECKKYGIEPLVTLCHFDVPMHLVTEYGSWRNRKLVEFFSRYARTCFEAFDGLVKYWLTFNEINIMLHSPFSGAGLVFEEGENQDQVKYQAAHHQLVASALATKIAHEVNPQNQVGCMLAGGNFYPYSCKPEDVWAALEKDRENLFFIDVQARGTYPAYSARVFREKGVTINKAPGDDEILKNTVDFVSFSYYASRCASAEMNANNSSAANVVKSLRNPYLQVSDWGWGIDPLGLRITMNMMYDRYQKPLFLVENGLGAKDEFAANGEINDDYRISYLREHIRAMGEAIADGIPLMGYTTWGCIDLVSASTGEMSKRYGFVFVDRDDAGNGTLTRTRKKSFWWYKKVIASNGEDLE
Sequence of UniProt P18775 (P18775 whole entry): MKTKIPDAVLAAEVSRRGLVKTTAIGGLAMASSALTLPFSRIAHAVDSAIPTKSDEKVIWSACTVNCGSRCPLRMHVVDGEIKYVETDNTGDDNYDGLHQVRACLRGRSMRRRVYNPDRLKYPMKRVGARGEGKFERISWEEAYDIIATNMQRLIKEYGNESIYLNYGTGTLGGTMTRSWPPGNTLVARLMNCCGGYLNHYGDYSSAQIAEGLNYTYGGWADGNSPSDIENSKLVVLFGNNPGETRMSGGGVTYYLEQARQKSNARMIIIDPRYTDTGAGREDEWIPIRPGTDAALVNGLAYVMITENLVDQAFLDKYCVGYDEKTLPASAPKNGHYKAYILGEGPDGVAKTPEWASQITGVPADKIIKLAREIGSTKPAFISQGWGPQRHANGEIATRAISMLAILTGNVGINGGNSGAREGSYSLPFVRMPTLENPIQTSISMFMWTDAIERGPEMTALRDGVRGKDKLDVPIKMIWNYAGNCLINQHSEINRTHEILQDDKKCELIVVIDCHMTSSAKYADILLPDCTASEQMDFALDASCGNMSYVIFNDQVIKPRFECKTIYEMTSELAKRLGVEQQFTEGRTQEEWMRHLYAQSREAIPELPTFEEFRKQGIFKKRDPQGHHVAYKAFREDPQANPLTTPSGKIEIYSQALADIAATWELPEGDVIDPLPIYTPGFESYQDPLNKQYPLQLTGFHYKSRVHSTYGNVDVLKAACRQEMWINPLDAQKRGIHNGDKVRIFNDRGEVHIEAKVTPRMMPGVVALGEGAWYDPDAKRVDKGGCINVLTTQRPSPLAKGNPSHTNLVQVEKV
Sequence of UniProt Q46868 (Q46868 whole entry): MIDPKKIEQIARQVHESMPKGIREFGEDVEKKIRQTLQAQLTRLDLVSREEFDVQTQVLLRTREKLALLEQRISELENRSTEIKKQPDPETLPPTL
Sequence of UniProt P03007 (P03007 whole entry): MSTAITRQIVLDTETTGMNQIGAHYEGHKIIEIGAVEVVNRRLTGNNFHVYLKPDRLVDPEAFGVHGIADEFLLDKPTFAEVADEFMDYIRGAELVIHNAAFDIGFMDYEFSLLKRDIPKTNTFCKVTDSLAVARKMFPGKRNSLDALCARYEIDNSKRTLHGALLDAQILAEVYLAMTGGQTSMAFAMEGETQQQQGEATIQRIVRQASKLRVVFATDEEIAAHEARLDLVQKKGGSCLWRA
Sequence of UniProt P27241 (P27241 whole entry): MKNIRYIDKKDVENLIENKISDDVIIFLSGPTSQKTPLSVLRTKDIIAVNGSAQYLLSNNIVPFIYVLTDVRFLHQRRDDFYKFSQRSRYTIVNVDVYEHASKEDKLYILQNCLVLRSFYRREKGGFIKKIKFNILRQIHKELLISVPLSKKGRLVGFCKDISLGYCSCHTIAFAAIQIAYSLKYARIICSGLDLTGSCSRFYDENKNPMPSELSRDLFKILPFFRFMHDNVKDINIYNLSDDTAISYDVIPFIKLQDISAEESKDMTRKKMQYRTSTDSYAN

Each target was assayed with Nc1ncnc2c1ncn2[C@@H]1O[C@H](COP(=O)(O)OP(=O)(O)OP(=O)(O)O)[C@@H](O)[C@H]1O [adenosine 5'-triphosphate] (assay: log2 fold change of tryptic peptide abundance, ligand vs vehicle (limited proteolysis) (log2 ratio); higher = more trypsin-susceptible (destabilized)). Conditions: ligand concentration: 5 mM; sample: E. coli desalted lysate; replicate design: treated before aliquoting.
Method: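 HT-PELSA: desalted E. coli K-12 BW25113 lysate (with 12 mM MgCl2) incubated with 5 mM ATP (pH 7) or water for 30 min at 25 C, then a 4 min trypsin pulse at 22 C. Peptides were quantified by DIA-MS (4 replicates). Value is the peptide log2 fold change (treated/control); negative = stabilized. Scale: negative = ligand-stabilized region.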
For “UniProt P30176 (peptide sequence: LVEHTENDAYWGDGGHGK, peptide start residue: 123)”, the log2 fold change was -0.814. “UniProt P27241 (peptide sequence: YTIVNVDVYEHASKEDK, peptide start residue: 90)” gave a log2 fold change of -0.487. With “UniProt P37342 (peptide sequence: SESLDDFFTR, peptide start residue: 261)” the log2 fold change was 0.46. For “UniProt P24240 (peptide sequence: YGFVFVDRDDAGNGTLTR, peptide start residue: 436)”, the log2 fold change was -0.866. Target “UniProt P18775 (peptide sequence: IAHAVDSAIPTK, peptide start residue: 42)” has a log2 fold change of -0.536. “UniProt P00490 (peptide sequence: QCNPALAALLDK, peptide start residue: 460)” showed a log2 fold change of 1.07. Target “UniProt P42603 (peptide sequence: TPSAVDER, peptide start residue: 175)” has a log2 fold change of -0.551. For “UniProt P07118 (peptide sequence: TGNMMQPQLADKIR, peptide start residue: 582)”, the log2 fold change was 2.07. In the case of “UniProt P11446 (peptide sequence: GAAAQAVQCANIR, peptide start residue: 312)”, the log2 fold change is reported as -0.854. With “UniProt Q46868 (peptide sequence: QVHESMPK, peptide start residue: 13)” the log2 fold change was -0.305. For “UniProt P03007 (peptide sequence: VTDSLAVAR, peptide start residue: 127)”, the log2 fold change was 0.313.
